Results reported in PubChem BioAssay (EPA / NIEHS).
Inconclusive results are not listed. Calls of active or inactive are those of the source. How the source made its calls: active means hit-call score of the fitted dose curve at least 0.9, where 1 is the maximum; inconclusive means response in the unintended direction; inactive means score below 0.9.

Assays:
[1] = ATG_M_32_XSP1: Attagene TRANS-FACTORIAL Multi-Species (XSP1) HepG2 Assay for M32 Transcription Factor (Internal Marker) (AID 2283799)
Summary of the method: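 HepG2 cells transiently transfected with multi-species TRANS reporter units, dosed 24 h with 3 nM 6-alpha-fluorotestosterone present. Internal-marker reporter mRNA quantified by RT-PCR and capillary electrophoresis; positive-direction fit versus DMSO.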

[2] = molecular target: Peroxisome proliferator-activated receptor gamma (Homo sapiens) (UniProt P37231); assay: ATG_hPPARg_XSP1: Attagene TRANS-FACTORIAL Multi-Species (XSP1) HepG2 Assay for human Peroxisome Proliferator-activated Receptor gamma (PPARg) (AID 2283800)
Peroxisome proliferator-activated receptor gamma (Homo sapiens), sequence (P37231 whole entry, looked up, the tested form may be a part): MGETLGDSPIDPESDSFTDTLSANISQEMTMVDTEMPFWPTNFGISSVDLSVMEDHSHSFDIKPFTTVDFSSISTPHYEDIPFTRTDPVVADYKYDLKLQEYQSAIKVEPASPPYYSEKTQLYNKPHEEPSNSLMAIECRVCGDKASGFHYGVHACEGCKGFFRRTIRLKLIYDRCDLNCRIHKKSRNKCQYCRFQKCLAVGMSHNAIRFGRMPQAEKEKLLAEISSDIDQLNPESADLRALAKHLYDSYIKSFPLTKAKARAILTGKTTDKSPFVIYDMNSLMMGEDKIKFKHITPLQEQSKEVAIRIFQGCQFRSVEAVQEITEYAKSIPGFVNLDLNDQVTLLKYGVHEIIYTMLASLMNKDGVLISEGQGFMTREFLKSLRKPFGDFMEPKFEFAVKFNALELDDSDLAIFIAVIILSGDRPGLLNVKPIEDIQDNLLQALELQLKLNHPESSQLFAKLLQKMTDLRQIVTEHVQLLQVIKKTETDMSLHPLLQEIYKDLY
Summary of the method: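 HepG2 cells transiently transfected with GAL4-UAS reporter units carrying chimeric NR-Gal4 proteins; 3 nM 6-alpha-fluorotestosterone present. After 24 h dosing, reporter mRNA quantified by RT-PCR and capillary electrophoresis; gain of signal relative to DMSO.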

[3] = tested on: zebrafish Peroxisome Proliferator-activated Receptor gamma (PPARg), gene 557037; assay: ATG_zfPPARg_XSP1: Attagene TRANS-FACTORIAL Multi-Species (XSP1) HepG2 Assay for zebrafish Peroxisome Proliferator-activated Receptor gamma (PPARg) (AID 2283801)
Summary of the method: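 HepG2 cells transiently transfected with GAL4-UAS reporter units including a zebrafish PPARg–GAL4 chimera, dosed 24 h with 3 nM 6-alpha-fluorotestosterone present. Reporter mRNA quantified by RT-PCR, FAM labelling, HpaI digestion and capillary electrophoresis; induction versus DMSO.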

[4] = molecular target: mouse Peroxisome Proliferator-activated Receptor gamma (PPARg), Pparg (gene 19016) (UniProt P37238); assay: ATG_mPPARg_XSP1: Attagene TRANS-FACTORIAL Multi-Species (XSP1) HepG2 Assay for mouse Peroxisome Proliferator-activated Receptor gamma (PPARg) (AID 2283802)
mouse Peroxisome Proliferator-activated Receptor gamma (PPARg), Pparg (gene 19016), sequence (P37238 whole entry, looked up, the tested form may be a part): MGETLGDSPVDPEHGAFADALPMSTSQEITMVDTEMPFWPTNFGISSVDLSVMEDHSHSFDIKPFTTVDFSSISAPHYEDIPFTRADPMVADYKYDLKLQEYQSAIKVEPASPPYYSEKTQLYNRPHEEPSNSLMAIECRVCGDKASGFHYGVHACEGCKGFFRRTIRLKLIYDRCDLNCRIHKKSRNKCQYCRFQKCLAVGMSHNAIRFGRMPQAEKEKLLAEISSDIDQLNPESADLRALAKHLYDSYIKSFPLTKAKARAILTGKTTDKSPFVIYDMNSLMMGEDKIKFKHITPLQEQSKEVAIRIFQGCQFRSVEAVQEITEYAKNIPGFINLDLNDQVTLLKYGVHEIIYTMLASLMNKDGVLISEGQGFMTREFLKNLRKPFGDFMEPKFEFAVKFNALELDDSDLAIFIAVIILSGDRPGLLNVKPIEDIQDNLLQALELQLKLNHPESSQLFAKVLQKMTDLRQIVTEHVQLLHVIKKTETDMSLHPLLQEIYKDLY
Summary of the method: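 HepG2 cells transiently transfected with GAL4-UAS reporter units driven by mouse PPARg–GAL4 chimera; 3 nM 6-alpha-fluorotestosterone present. After 24 h dosing, reporter mRNA quantified by RT-PCR, fluorescent labelling and capillary electrophoresis; gain of signal versus DMSO.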

[5] = molecular target: Nuclear receptor subfamily 1 group I member 2 (Mus musculus) (UniProt O54915); assay: ATG_mPXR_XSP1: Attagene TRANS-FACTORIAL Multi-Species (XSP1) HepG2 Assay for mouse Pregnane X Receptor (PXR) (AID 2283803)
Nuclear receptor subfamily 1 group I member 2 (Mus musculus), sequence (O54915 whole entry, looked up, the tested form may be a part): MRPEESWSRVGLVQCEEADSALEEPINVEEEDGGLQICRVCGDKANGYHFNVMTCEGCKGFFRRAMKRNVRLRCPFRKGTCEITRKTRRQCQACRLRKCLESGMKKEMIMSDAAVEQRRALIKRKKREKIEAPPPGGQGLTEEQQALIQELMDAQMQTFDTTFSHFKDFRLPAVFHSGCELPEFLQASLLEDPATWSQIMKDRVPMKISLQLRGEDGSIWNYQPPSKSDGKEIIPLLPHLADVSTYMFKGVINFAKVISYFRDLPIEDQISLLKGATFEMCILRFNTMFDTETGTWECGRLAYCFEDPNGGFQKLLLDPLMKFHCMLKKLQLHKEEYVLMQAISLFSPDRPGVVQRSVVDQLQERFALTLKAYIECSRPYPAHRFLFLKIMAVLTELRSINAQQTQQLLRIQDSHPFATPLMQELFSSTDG
Summary of the method: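 Transiently transfected HepG2 cells expressing a receptor-Gal4 chimera drive a GAL4-UAS reporter; 3 nM 6-alpha-fluorotestosterone included. Reporter mRNA read 24 h post-dose by RT-PCR and capillary electrophoresis; gain of signal relative to DMSO.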

[6] = molecular target: frog Thyroid hormone Receptor alpha (TRa), thra-a (gene 397942) (UniProt P15204); assay: ATG_frTRa_XSP1: Attagene TRANS-FACTORIAL Multi-Species (XSP1) HepG2 Assay for frog Thyroid hormone Receptor alpha (TRa) (AID 2283804)
frog Thyroid hormone Receptor alpha (TRa), thra-a (gene 397942), sequence (P15204 whole entry, looked up, the tested form may be a part): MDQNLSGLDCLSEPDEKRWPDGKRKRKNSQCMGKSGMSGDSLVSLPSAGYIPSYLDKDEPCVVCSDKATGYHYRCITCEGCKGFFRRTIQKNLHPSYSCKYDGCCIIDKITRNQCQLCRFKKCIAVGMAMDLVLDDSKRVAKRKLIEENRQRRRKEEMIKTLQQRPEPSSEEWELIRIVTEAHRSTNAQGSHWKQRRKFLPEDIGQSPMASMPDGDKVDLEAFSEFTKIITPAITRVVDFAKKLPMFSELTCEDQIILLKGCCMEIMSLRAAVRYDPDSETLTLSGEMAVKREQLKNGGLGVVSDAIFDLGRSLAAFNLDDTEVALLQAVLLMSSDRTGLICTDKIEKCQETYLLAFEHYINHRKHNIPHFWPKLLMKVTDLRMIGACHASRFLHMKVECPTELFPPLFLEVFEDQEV
Summary of the method: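 HepG2 cells transiently transfected with frog TRa-GAL4 chimeric reporter units, dosed 24 hr with 3 nM 6-alpha-fluorotestosterone present; reporter mRNA quantified by RT-PCR, fluorescent labelling and capillary electrophoresis, gain of signal versus DMSO.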

[7] = molecular target: human Thyroid hormone Receptor alpha (TRa), THRA (gene 7067) (UniProt P10827); assay: ATG_hTRa_XSP1: Attagene TRANS-FACTORIAL Multi-Species (XSP1) HepG2 Assay for human Thyroid hormone Receptor alpha (TRa) (AID 2283805)
human Thyroid hormone Receptor alpha (TRa), THRA (gene 7067), sequence (P10827 whole entry, looked up, the tested form may be a part): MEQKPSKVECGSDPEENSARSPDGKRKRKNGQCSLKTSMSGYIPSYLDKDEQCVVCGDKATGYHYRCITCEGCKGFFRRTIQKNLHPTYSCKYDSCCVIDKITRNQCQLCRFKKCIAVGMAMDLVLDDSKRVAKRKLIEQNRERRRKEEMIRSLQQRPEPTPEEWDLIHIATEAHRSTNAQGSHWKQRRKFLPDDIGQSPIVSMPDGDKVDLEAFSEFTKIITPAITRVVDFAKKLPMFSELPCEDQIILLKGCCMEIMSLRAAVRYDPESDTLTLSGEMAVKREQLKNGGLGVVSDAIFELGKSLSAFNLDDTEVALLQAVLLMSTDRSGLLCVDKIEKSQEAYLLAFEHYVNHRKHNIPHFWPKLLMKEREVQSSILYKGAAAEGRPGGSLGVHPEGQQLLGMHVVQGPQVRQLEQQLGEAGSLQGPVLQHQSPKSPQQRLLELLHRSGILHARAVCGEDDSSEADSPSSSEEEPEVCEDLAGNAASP
Summary of the method: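 HepG2 cells transiently transfected with GAL4-UAS reporter units expressing chimeric NR-Gal4 proteins, dosed 24 hours with 3 nM 6-alpha-fluorotestosterone present. Reporter mRNA measured by RT-PCR and capillary electrophoresis; gain of signal fitted versus DMSO.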

[8] = tested on: turtle Thyroid Hormone Receptor, alpha (TRa), gene 101949057; assay: ATG_trTRa_XSP1: Attagene TRANS-FACTORIAL Multi-Species (XSP1) HepG2 Assay for turtle Thyroid Hormone Receptor, alpha (TRa) (AID 2283806)
Summary of the method: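 HepG2 cells transiently transfected with GAL4-UAS reporter units and chimeric receptor-Gal4 constructs, with 3 nM 6-alpha-fluorotestosterone present. Reporter mRNA was quantified 24 h after dosing by RT-PCR, 6-FAM labelling and capillary electrophoresis; gain of signal versus DMSO.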

[9] = molecular target: zebrafish Thyroid Hormone Receptor alpha (TRa), thraa (gene 30670) (UniProt Q98867); assay: ATG_zfTRa_XSP1: Attagene TRANS-FACTORIAL Multi-Species (XSP1) HepG2 Assay for zebrafish Thyroid Hormone Receptor alpha (TRa) (AID 2283807)
zebrafish Thyroid Hormone Receptor alpha (TRa), thraa (gene 30670), sequence (Q98867 whole entry, looked up): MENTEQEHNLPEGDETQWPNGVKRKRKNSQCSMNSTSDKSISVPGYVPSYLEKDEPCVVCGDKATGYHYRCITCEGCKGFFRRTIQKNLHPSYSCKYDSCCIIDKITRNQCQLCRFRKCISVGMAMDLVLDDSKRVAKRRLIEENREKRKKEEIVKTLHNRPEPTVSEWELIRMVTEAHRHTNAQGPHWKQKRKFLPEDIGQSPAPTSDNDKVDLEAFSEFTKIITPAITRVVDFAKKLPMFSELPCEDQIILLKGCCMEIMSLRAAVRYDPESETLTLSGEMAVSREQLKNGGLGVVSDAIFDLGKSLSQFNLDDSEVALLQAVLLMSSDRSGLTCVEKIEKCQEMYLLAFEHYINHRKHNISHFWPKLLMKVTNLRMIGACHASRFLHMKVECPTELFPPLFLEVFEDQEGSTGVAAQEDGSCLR
Procedure: ATG_XSP1_multi-species_TRANS is a cell-based, multiplexed assay created by modifying the existing Attagene TRANS-FACTORIAL system to include a panel of nuclear receptors from some or all the following species: human (Homo sapiens), mouse (Mus musculus), frog (Xenopus laevis), zebrafish (Danio rerio), chicken (Gallus gallus), and turtle (Chrysemys picta). The ECOTOX-FACTORIAL format uses HepG2, a human liver cell line, with measurements taken at 24 hours after chemical dosing in a 24-well plate. Xsp1 included 3 nM 6-alpha-fluorotestosterone to partially stimulate the androgen receptor.ATG_zfTRa_XSP1 is one of 29 assay components measured or calculated from the ATG_XSP1_multi-species_TRANS assay. It is designed to make measurements of mRNA induction, a form of inducible reporter, as detected with fluorescence intensity signals by Reverse transcription polymerase chain reaction (RT-PCR) and Capillary electrophoresis technology.The assay endpoint ATG_zfTRa_XSP1 was analyzed in the positive analysis fitting direction relative to DMSO as the negative control and baseline of activity. […] Furthermore, this assay endpoint can be referred to as a primary readout, because this assay has produced multiple assay endpoints where this one serves a reporter gene function. […]

[10] = molecular target: human Thyroid hormone Receptor beta (TRb), THRB (gene 7068) (UniProt P10828); assay: ATG_hTRb_XSP1: Attagene TRANS-FACTORIAL Multi-Species (XSP1) HepG2 Assay for human Thyroid hormone Receptor beta (TRb) (AID 2283808)
human Thyroid hormone Receptor beta (TRb), THRB (gene 7068), sequence (P10828 whole entry, looked up, the tested form may be a part): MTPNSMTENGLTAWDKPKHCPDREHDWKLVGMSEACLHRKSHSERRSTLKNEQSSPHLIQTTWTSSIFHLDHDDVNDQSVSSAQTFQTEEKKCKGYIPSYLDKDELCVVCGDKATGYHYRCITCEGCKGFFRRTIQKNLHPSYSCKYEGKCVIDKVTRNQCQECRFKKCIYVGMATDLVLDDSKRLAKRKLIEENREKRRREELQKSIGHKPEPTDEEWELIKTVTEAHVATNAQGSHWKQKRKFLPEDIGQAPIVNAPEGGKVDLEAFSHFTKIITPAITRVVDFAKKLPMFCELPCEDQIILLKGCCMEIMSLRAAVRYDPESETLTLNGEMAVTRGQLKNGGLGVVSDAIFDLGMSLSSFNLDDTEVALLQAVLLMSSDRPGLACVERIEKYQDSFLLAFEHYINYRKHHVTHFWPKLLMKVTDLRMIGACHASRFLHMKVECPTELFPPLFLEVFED
Summary of the method: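 HepG2 cells transiently transfected with reporter units driving GAL4-UAS reporters for chimeric NR-Gal4 proteins; 24 h chemical exposure with 3 nM 6-alpha-fluorotestosterone present. Reporter mRNA quantified by RT-PCR and capillary electrophoresis, gain of signal versus DMSO.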

SMILES | outcome [1] | outcome [2] | outcome [3] | outcome [4] | outcome [5] | AC50 [6] | AC50 [7] | AC50 [8] | AC50 [9] | AC50 [10] | AC50 [4] | AC50 [5] | outcome [6] | outcome [8] | outcome [9] | outcome [10]
CCN(CC)CCOc1ccc(C(=C(Cl)c2ccccc2)c2ccccc2)cc1 | inactive | inactive | inactive | inactive | inactive | 945 nM (active) | 1930 nM (active) | 1130 nM (active) | 2960 nM (active) | 2020 nM (active) |  |  |  |  |  | 
CC(=O)O[C@]1(C(C)=O)CC[C@H]2[C@@H]3C=C(Cl)C4=CC(=O)[C@@H]5C[C@@H]5[C@]4(C)[C@H]3CC[C@@]21C |  | inactive |  |  |  |  |  |  |  |  | 20200 nM (active) | 347 nM (active) | inactive | inactive | inactive | inactive
